# HPGD inh = blocks human HPGD enzyme activity; purified HPGD, NADH fluorescence kinetic, PGE2 substrate; Potency, µM, for inactives: top-dose activity change, negative = inhibition, usual class: inhibitors; hit rate 4.3% among 150,000; also: potency is read from the fitted curve at half-maximal effect
# Target sequence (P15428 whole entry, looked up): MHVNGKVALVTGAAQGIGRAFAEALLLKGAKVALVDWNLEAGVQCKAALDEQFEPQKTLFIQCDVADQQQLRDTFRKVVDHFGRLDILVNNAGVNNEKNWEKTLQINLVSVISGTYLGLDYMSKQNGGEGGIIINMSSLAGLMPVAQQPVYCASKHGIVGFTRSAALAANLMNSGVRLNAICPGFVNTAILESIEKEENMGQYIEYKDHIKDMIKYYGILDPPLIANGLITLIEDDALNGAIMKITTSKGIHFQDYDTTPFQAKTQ
#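 20 nM HPGD preincubated 15 min at room temperature with compound in 50 mM Tris-HCl pH 8, 0.01% Tween 20. Started with 1 mM NAD+ and 30 uM prostaglandin E2; NADH fluorescence (360/450 nm) read 5 times over 30-s intervals, last minus first.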
# ALDH1A1 block = blocks purified human ALDH1A1 activity; Purified ALDH1A1, NADH fluorescence, propionaldehyde substrate; Potency, µM (top dose mostly 75.3 µM), for inactives: top-dose activity, negative = inhibition, usual class: inhibitors; hit rate 7.3% among 220,000; AID 1030;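 also: potency is read from the fitted curve at half-maximal effect; plate controls were no enzyme wells and a reference inhibitor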
# PNC inhibitor = blocks assembly of the perinucleolar compartment; PC3M PTB-GFP, PNC prevalence imaging, 16 h; hits give low values; hit rate 3.1% among 140,000; activity change (PNC), negative = inhibition, % at 10 µM;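 active = readout at or below -70, meaning at least 70% loss of cells showing the perinucleolar compartment, a nuclear body marking cancer cells; inconclusive = readout between -30 and a set limit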;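 also: plate controls were DMSO wells for no effect and camptothecin positive control wells for full effect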
#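 Compounds are pinned in duplicate onto adhered PC3M cells stably expressing GFP-tagged PTB and incubated 16 h at 37 C. Cells are then fixed, nuclei stained with Hoechst, and PNC-positive cells counted.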
# Starred values were filed as active, the others as inactive; ? = inconclusive; / = no result shown; [ ] = remark or other dose. A selection: hits, their analogues and other compounds. The true share with any hit is near 11%. Unless noted, calls follow the shape of the dose curve; as a rule, active = well fitted inhibition curve with a large enough effect (not every such curve was filed as active); inconclusive = small, poorly fitted or top-dose-only effect, or another doubt; inactive = no such curve, though single readings can be large or run the other way. Unless noted, % is scaled to controls: 0 for no effect and ±100 for the full control effect.
SMILES,HPGD inh,ALDH1A1 block,PNC inhibitor
Nc1nc(CN2CCN(c3ccccc3F)CC2)nc(Nc2ccccc2)n1,-6%,?,?
O=C(CNC(=O)c1ccc(Cl)cc1)OCC(=O)N1CCCC1,/,13%,/
COc1ccc(CN2CCC(CO)(CCOc3ccccc3)CC2)cc1C,/,-4%,/
COC(=O)C1CCCN1C(=O)COc1ccc(Cl)cc1Br (stereo not drawn),-12%,?,-8
Cc1cc(/C=N/n2cnnc2)c(O)c([N+](=O)[O-])c1,-22%,-6%,-118*
CC1=C(OC(=O)c2ccccc2)C(C)(C)C(c2ccc(Br)cc2)OC1=O (stereo not drawn),-13%,-16%,?
O=c1[nH]c(SCc2ccc(Cl)cc2)nc2ccccc12,/,6%,/
COc1ccc(NC(=O)c2cc3ccc4c5ccccc5[nH]c4c3cc2O)cc1,/,4%,/
O=C(O)c1cnc2ccccc2n1,?,25µM*,22
COc1ccccc1NC(=O)CCSCCC(=O)Nc1ccccc1OC,-16%,14µM*,-8
CN1CCCN=C1/C=C\c1cccs1,0%,5%[20.9 µM],/
CC(C)=CCC[C@](C)(O)C1CC=C(C)CC1 (stereo partly drawn),-8%,-13%,/
Cc1sc2nc(CN3CCCCC3)nc(Cl)c2c1C,?,-1%,?
c1csc(-c2nnsc2-c2nc3ccccc3[nH]2)c1,?,10µM*,?
CCOC(=O)c1ccc(NC(=S)NN2CCN(C)CC2)cc1,/,2%,/
FC(F)(F)c1ccccc1-c1nc(NC2CCNCC2)c2ccccc2n1,/,7%,/
CC(Oc1ccccc1)C(=O)NC1C(=O)N2C(C(=O)O)C(C)(C)S[C@@H]12 (stereo partly drawn),-13%,-4%,/
COc1ccc(-c2nc(CN3CCN(c4ccccc4OC)CC3)c(C)o2)cc1,/,7%,/
CSc1nc2sc3c(c2c2nncn12)CCC3,-12%,7.9µM*,-20
Cc1ccc(C(=O)c2cc(C)sc2NC(=O)CN2CCN(C(=O)c3ccco3)CC2)cc1,/,25µM*,-22
O=c1c2ccccc2n2c(-c3ccc(C(F)(F)F)cc3)nnc2n1Cc1ccccc1,/,-6%,25
CCOCC(=O)Nc1nnc(C2CCCCC2)s1,-25%,19µM*,6
CCNC(=O)Cn1cc(C#N)c2ccccc21,-3%,-3%,17
CCOC(=O)Cc1csc(N/C(=N/S(=O)(=O)c2cc(Br)ccc2OCC)c2ccccc2)n1,-10%,3%,46
O=C(c1cc2c(cc1Br)OCCCO2)N1CCCCC1,2.2µM*,9%,30
SMILES,HPGD inh,ALDH1A1 block,PNC inhibitor
NC(=S)SCCC(=O)O,-2%,13%[13.5 µM],/
O=C(Nc1ccccc1N1CCN(c2ccccc2)CC1)c1ccccc1,/,-3%,/
O=C(NC1=NCCS1)c1ccc2c(c1)C(=O)N(Cc1ccco1)C2=O,-15%,16µM*,?
Cn1c(CSc2ncccn2)nnc1SCC(=O)N1CCCC1,/,-3%,/
O=C(NC1CC1)c1sc2cc([N+](=O)[O-])ccc2c1Cl,25µM*,7%,-24
CCCOc1ccc(NC(=O)C2CC(=O)N3CCCN=C3S2)cc1 (stereo not drawn),-14%,2.8µM*,-6
O=C(C1=C(O)C(=O)N(c2nccs2)C1c1ccccc1)c1cc2ccccc2o1 (stereo not drawn),/,22µM*,/
O=S(=O)(c1ccccc1)N1CCC[C@@]2(CCN(Cc3cc(C(F)(F)F)cc(C(F)(F)F)c3)C2)C1,-8%,-12%,/
Cc1cc(C)nc(N(C#N)Cc2cccc(Cl)c2)n1,/,-14%,/
CSc1nsc(SCC(=O)Nc2nc3ccc(C)cc3s2)n1,-15%,40µM*,1
CCc1c(C)sc(NC(=O)c2cc(C3CC3)on2)c1C#N,-21%,?,28
CC(C)Cn1cc(C(=O)NCc2cccs2)c2c3ccccc3n(C)c2c1=O,/,1µM*,-6
S=c1nc[nH]c2c1cnn2-c1ccccc1,/,3.2µM*,/
COc1ccc(/C=N/NC(=O)C(C)n2cnc3ccccc3c2=O)cc1 (stereo not drawn),-5%,2%,-119*
Cc1cc(C)n(-c2ccc(OCC(=O)O)nn2)n1,-14%,?,-115*
CCCNC(=O)OCc1cccnc1Sc1ccc(C)cc1,/,-3%,/
CS(=O)(=O)n1nc(-c2ccc(Cl)cc2)nc1N,/,3%,/
Cc1ccc(S(=O)(=O)N2CCSC2)cc1C,-7%,1%,20
c1ccc2[nH]c(CN3CCCCCC3)nc2c1,-17%,-4%,15
O=C(NCC1CCCO1)C1CCC(CNS(=O)(=O)c2ccccc2)CC1 (stereo not drawn),-9%,14µM*,-19
COc1ccc(/C=C/C(=O)Nc2ccc(OC)nc2)cc1,-12%,-10%,-18
CCNc1ccc2noc3c2c1C(=O)c1ccccc1-3,-18%,-7%,-100*
Cc1ccc(/C=N/N=C/c2ccc(C)cc2)cc1,-3%,13%,19
CCC(=O)O[C@H](CC(=O)O)C[N+](C)(C)C,-1%,-6%,/
NC[C@@H]1O[C@@H](O[C@H]2[C@H](O)[C@@H](O[C@@H]3O[C@@H](CO)[C@H](O)[C@@H](N)[C@@H]3O)[C@H](N)C[C@@H]2N)[C@@H](O)[C@H](O)[C@H]1O,-17%,16%,/
SMILES,HPGD inh,ALDH1A1 block,PNC inhibitor
O=C(COc1ccc(Cl)cc1Cl)NNC(=S)NCc1ccco1,/,2%,/
CCC(=O)Nc1cc(-c2nn(C)c(=O)c3ccccc23)ccc1N1CCOCC1,-12%,?,19
O=C(COC(=O)CCS(=O)(=O)c1ccc(Cl)cc1)NCCc1ccc(Cl)cc1Cl,-20%,12%,?
CC(C)(C)n1nnnc1C(c1ccncc1)N1CCN(C2CCCCC2)CC1 (stereo not drawn),-4%,5%,8
CCCn1nc(Oc2nc(N(C)C)nc(N(C)C)n2)ccc1=O,/,16%,/
Cc1nc2ccc(NC(=O)Nc3ccnc4cccnc34)cc2o1,-1%,?,/
O=C(CCCn1c(=S)[nH]c2ccccc2c1=O)NC1CCCC1,14µM*,?,1
NNC(=O)c1ccc(COc2cccc3cccnc23)cc1,/,14µM*,/
C=CCOn1c(=O)c(-c2ccc(OC)c(OC)c2)[n+]([O-])c2ccccc21,-28%,?,12
CC(C)(C)C(=O)NC(n1cnc2c(N3CCOCC3)ncnc21)C(Cl)(Cl)Cl (stereo not drawn),/,1%,/
COCCNC(=O)C1(C)C=CCN1C(C)=O (stereo not drawn),-20%,3%,/
COCC(=O)N/N=C/c1ccc(Sc2nc3ccccc3s2)o1,-27%,?,70
COc1cccc(Nc2ncc3nc(-c4cc(F)cc(F)c4)c(=O)n(CCC#N)c3n2)c1,-14%,6%,/

# High-throughput results deposited in PubChem BioAssay by National Center for Advancing Translational Sciences (NCATS).
